Sampled rows, rich in hits. Any-hit rate of the full collection: about 2.5%.
Cruzain Triton = inhibitors of Trypanosoma cruzi cruzain with detergent. AID 1478. purified cruzain, Z-FR-AMC fluorescence, 0.01% Triton. 200,000 compounds, 0.43% hits. Potency, µM, without a hit: max response, negative = inhibition, hits mostly inhibitors. P25779;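 also: plate controls were neutral wells for no effect and buffer without enzyme for full effect; nearly all actives have a fitted effect of over 40% in size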
Target sequence (P25779 123-467 limits assumed): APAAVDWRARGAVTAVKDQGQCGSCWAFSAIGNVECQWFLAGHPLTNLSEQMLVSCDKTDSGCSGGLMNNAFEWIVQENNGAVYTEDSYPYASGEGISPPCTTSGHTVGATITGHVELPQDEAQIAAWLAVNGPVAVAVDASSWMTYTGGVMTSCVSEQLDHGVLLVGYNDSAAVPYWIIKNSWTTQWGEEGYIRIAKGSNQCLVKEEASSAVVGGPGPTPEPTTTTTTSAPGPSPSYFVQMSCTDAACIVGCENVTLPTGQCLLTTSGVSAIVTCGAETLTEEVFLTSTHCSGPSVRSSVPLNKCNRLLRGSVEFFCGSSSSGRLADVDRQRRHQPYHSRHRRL
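Purified cruzain (1.5 nM final) was preincubated with compounds for 15 min at room temperature in 100 mM sodium acetate pH 5.5, 5 mM DTT, 0.01% Triton X-100. Reaction started with 2 uM Z-FR-AMC; AMC fluorescence change over 60 s gave activity.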
Cruzain inh noDet = blocks cruzain activity in detergent-free assay. purified cruzain, Z-FR-AMC fluorescence, no detergent. Potency, µM, inactives show max response, negative = inhibition, usual class: inhibitors. 200,000 compounds, 2.3% hits. AID 1476;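 also: plate controls were enzyme without inhibitor for no effect and buffer without enzyme for full effect; nearly all actives have a fitted effect of over 40% in size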
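Purified cruzain at 1.5 nM, pre-incubated 15 min with compound at room temperature in 100 mM sodium acetate pH 5.5, 5 mM DTT, 0.00005% Triton X-100. Reaction started with 2 uM Z-FR-AMC; AMC fluorescence increase over 60 s gives rate.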
Numbers without * were called inactive; u = inconclusive; ! = not active in a repeat. Calls follow the shape of the dose curve; as a rule, active = well fitted curve in the direction sought with a large enough effect; inconclusive = small, poorly fitted or top-dose-only effect, or another doubt; inactive = no such curve, though single readings can be large; an effect the other way counts as inactive or inconclusive. Potency is read from the fitted curve at half-maximal effect.

SMILES	Cruzain Triton	Cruzain inh noDet
Cc1cccc(-n2cc(-c3ccccc3)nc2SCC(=O)Nc2ccccc2Cl)c1	0.3%	-11.0%
CCOC(=O)Cc1cc(=O)n(-c2nc3ccccc3s2)[nH]1	17.8µM*	u
COc1cccc(C(=O)NCC(=O)N/N=C/c2cccc(OC(=O)c3ccc([N+](=O)[O-])cc3)c2)c1	-18.6%	u
COc1ccc(N2CCN(S(=O)(=O)c3ccc4c(c3)C(C(C)C)C(=O)N4)CC2)cc1 (stereo not given)	-6.3%	-18.3%
COC(CNC(=O)c1ccc2nc(-c3cccs3)c(-c3cccs3)nc2c1)OC	-12.4%	29.4%
CCOc1ccccc1Nc1sc(C(=O)c2ccc(Cl)cc2)c(N)c1C(=O)NCCc1ccccc1	-0.6%	u
COc1ccccc1CNc1nc(-c2ccccc2OC)nc2ccccc12	-0.6%	-5.9%
COc1ccc(-c2cc(C(=O)Oc3cccc(C)c3)c3cc(C)ccc3n2)cc1	-2.6%	0.8%
CCOc1ccc(-c2cc3c(=O)n(Cc4nc(-c5ccccc5OCC)oc4C)ccn3n2)cc1Cl	-2.4%	8.1%
O=C(NCCOc1ccccc1)c1cc(C(=O)NCCOc2ccccc2)cc([N+](=O)[O-])c1	-5.0%	-2.3%
Cc1noc(C)c1-c1ccc2ncnc(N(C)Cc3ccco3)c2c1	-0.2%	6.2%
O=C(CCN1CCCCC1)c1ccccc1	-4.9%	-13.2%
NC(N)=Nc1nc(CSCC/C(N)=N/S(N)(=O)=O)cs1	-14.1%	10µM*!
COc1ccc(-n2c(=O)c(-c3cccs3)nc3cnc(Nc4ccccc4)nc32)cc1	-0.5%	4.7%
CC(C)CC(=O)NC(=S)Nc1nc(-c2ccc(Cl)cc2)cs1	-6.1%	u
O=C(NC(=S)Nc1ccc(N2CCOCC2)cc1)c1ccc2c(c1)OCCO2	-9.3%	-16.2%
O=C(COC(=O)CNC(=O)c1cccc([N+](=O)[O-])c1)Nc1ccccc1OC(F)F	15.8µM*	20µM*
O=S(=O)(c1ccc2[nH]c3c(c2c1)CCCCC3)N1CCN(c2ccccc2)CC1	-3.5%	25.1µM*
Cc1cccc(NC(=O)CS(=O)(=O)c2nc(-c3ccccc3)cn2-c2cccc(Cl)c2)c1C	-23.3%	10µM*
COc1cc2c(cc1OC)-c1cc(N3CCCCCC3)nc(=O)n1CC2	-15.1%	12.6µM*
Cc1cn(C2OC(COC(=O)c3ccccc3)C(OC(=O)c3ccccc3)C2OC(=O)c2ccccc2)c(=O)[nH]c1=O (stereo not given)	-1.4%	u
CCc1nn2c(=O)cc(COC(=O)c3ccccc3)nc2s1	-3.4%	-0.3%
CC1CC(C)CN(c2ccc(C(=O)OCC(=O)NC3CCCc4ccccc43)cc2[N+](=O)[O-])C1 (stereo not given)	1.2%	u
COc1cc([N+](=O)[O-])ccc1NC(=O)N1CCC2(CC1)Nc1ccccc1-n1cccc12	-2.1%	25.1µM*
CCC(=O)Nc1ccc(NC(=S)NC(=O)c2cc3ccccc3o2)cc1	-3.0%	-26.6%
SMILES	Cruzain Triton	Cruzain inh noDet
COc1ccccc1[C@@H]1C(c2ccc(F)cc2)=NN(c2ccc(Br)cc2)[C@H]1C(=O)N1CCOC1=O	1.0%	25.1µM*
COc1ccc(-c2cc([C@H](O)C3CCCCN3)c3ccccc3n2)cc1 (stereo not given in full)	3.2%	7.5%
O=C(/C=C/c1cccs1)N1CCN(c2ccccc2F)CC1	-5.9%	-5.6%
CN1/C(=C\C(=O)COC(=O)CNC(=O)c2ccc3ccccc3c2)C(C)(C)c2ccccc21	-23.8%	25.1µM*
CCOC(=O)c1c(-c2ccc(OC)c(OC)c2)csc1NC(=O)c1ccc(C)cc1	-1.6%	4.9%
O=C(Cn1cc(SCc2ccc(C(F)(F)F)cc2)c2ccccc21)N1CCOCC1	-16.7%	u
Cc1cc(=O)oc2cc(NC(=O)c3cc4ccccc4o3)ccc12	2.2%	10µM*
O=C(Nc1ncc(Cc2cccc(C(F)(F)F)c2)s1)c1ccc(-c2cccc([N+](=O)[O-])c2)o1	-4.5%	10µM*
CCc1ccc2[nH]cc(S(=O)(=O)c3ccc(C(C)C)cc3)c(=O)c2c1	-2.2%	3.1%
CSc1ccc(C(=S)N2CCN(C(c3ccccc3)c3ccccc3)CC2)cc1	-1.8%	3.98µM*
O=C(CN1CCN(c2nc(-c3ccc(F)cc3)cs2)CC1)Nc1ccc2c(c1)OCO2	-5.3%	25.1µM*
CCN(C(=O)c1cc2c(Cl)nc3ccc(C)cc3c2s1)c1cc(OC)ccc1OC	-3.4%	-0.2%
CC(=O)c1ccc(NC(=O)CSc2nccn2Cc2ccc3c(c2)OCO3)cc1	-6.8%	-5.7%
CCn1cc(C(=O)Nc2cccc(Cl)c2)c2cc(OC)c(OC)cc2c1=O	-10.8%	u
COc1cc2c(=O)n(CCC(=O)NCC3CCCO3)c(=O)n(CC(=O)Nc3ccc(C)cc3)c2cc1OC (stereo not given)	0.6%	0.4%
O=C(CSc1ccc(C(F)(F)F)cc1[N+](=O)[O-])Nc1ccc2ccccc2c1	-3.7%	12.6µM*
CCc1nnc(NC(=O)Nc2ccc(OC)cc2)s1	2.1%	8.6%
CCOC(=O)c1cc2cc3ccccc3cc2[nH]1	-5.9%	25.1µM*
C#CCOCCOCCOCCNc1nc(N2CCN(C(=O)[C@H](C)n3cc(CCCN=C(N)N)nn3)CC2)nc(N2CCN(C(=O)[C@H](CCCCN)n3cc(CCCC)nn3)CC2)n1	-15.0%	-0.3%
COc1cccc(OC)c1C(=O)NC(=S)Nc1ccc2c(c1)Cc1ccccc1-2	-23.6%	15.8µM*
CCCc1nnc(NC(=O)c2cc3ccccc3oc2=O)s1	1.7%	-8.9%
CCc1ccccc1NC(=O)c1cc(S(=O)(=O)NCCc2ccc(OC)c(OC)c2)ccc1F	3.2%	18.5%
O=C(Nc1nc2c(s1)CCCC2)c1cccc(S(=O)(=O)N2CCCc3ccccc32)c1	-5.7%	25.1µM*
Cc1ccc(NC(=O)COC(=O)CNC(=O)c2ccc(Br)cc2)c(C)c1	14.1µM*	15.8µM*
CCOc1nc2cccc(C(=O)OC(C)OC(=O)OC3CCCCC3)c2n1Cc1ccc(-c2ccccc2-c2nn[nH]n2)cc1 (stereo not given)	14.1µM*	u
SMILES	Cruzain Triton	Cruzain inh noDet
CCOc1ccc(-c2cc3nc(C4CCN(C(=O)OC(C)(C)C)CC4)c(C(=O)Nc4ccc(C)cc4Cl)cn3n2)cc1	-8.7%	u
CC1CCc2nc(NC(=O)c3ccc(S(=O)(=O)N4CCCc5ccccc54)cc3)sc2C1 (stereo not given)	-4.6%	7.94µM*
CC(=O)COC(=O)CNC(=O)c1ccc(Br)cc1	-23.9%	-23.9%
O=C(NCc1ccccc1)c1ccc2nccnc2c1	1.3%	9.6%
COc1ccc(C(=N/O)/C(=N/O)c2ccc(OC)cc2)cc1	-2.6%	-5.2%
COc1ccc(-c2cc(=O)n(-c3ccc([N+](=O)[O-])cc3)[nH]2)cc1	-4.6%	u
CCCCn1c2ccc(F)cc2c2nnc(SCCN3CCCCC3)nc21	15.8µM*	u
COCCn1c(=O)c(-c2ccc(Cl)cc2)nc2cnc(Nc3ccccc3)nc21	-0.1%	3.4%
NC(=S)N/N=C/c1ccccc1	-18.0%	2.8%
Cc1ccc(S(=O)(=O)N(C(=O)c2ccncc2)c2ccc3oc4c(c3c2)CCCC4)cc1[N+](=O)[O-]	0.6%	12.6µM*
CC(=O)N1CCC2(CCN(Cc3ccncc3)CC2)CC1	6.0%	-4.3%
NC(=O)CN1CCN(c2nc(-c3ccc(F)cc3)cs2)CC1	-1.8%	0.4%
COc1ccc(C)cc1-n1c(SCC(=O)NCc2ccco2)nc2c([nH]c3ccccc32)c1=O	-4.6%	u
Cc1cc(=O)oc2c(CN(CC(C)C)CC(C)C)c(O)ccc12	25.1µM*	u
